The campaign covered roughly 31,000 sequences. About 1,400 (4.5%) were called active. The full list was thinned out, with actives kept by preference. A number with no mark means an inactive call.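 The calls were made as follows: active = median seed-adjusted z-score above 1 or below -1; inactive = the rest.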
assay: Novel Modifiers of Survival Motor Neuron (SMN) Protein: Gene Identification via Genome-wide siRNA Screen; conditions: HEK293T SMN2-luciferase reporter, siRNA knockdown, 72 h; actives lie on both sides
Method in brief: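 Each of three siRNAs per gene is reverse-transfected (1 pmol) into reporter HEK293T cells whose luciferase output tracks SMN protein level. After 72 h culture, ONE-Glo luminescence is control-normalized, log10-transformed and MAD-standardized; Common Seed Analysis deprioritizes seed-driven hits.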

Row | Sequence | median seed-adjusted z-score
1 | CAAACUUCCCGAUAGAGAATT against CTDP1 | -2.29 (active)
2 | CAAGAACUCGGAUAAUGAUTT against IL2RG | -0.155
3 | GGAAUAUGAGGUGACCGUUTT against IL17RA | -1.29 (active)
4 | CGACAAGCCCAAUGUUUAUTT against SSU72 | -1.64 (active)
5 | CAGAAUCGCUUCUACAAGATT against SPAG6 | -0.439
6 | CUGUGGGAGUUAUUGUCAATT against CDH13 | 0
7 | GGCUAGUGAUCGACCGUAATT against FADS1 | -0.905
8 | GAGGCUCAAUGUUACACCATT against ACAT1 | -0.848
9 | CGCCCAACCUUACUACCUUTT against TXNDC14 | -2.39 (active)
10 | CCACGUCUCUGGAGAGUUUTT against ALAD | 0.0952
11 | CAAGUUCUCUUAUCCACCATT against PPP1R15A | 0.539
12 | CGAUGGAGAUGUUUCGGGATT against KCNA2 | -1.03 (active)
13 | GGACAAGGCUAACAUCCCATT against HMGA1 | 0.557
14 | GGUUGACAAAUGCAGGAUATT against RIOK2 | -0.16
15 | CCAUCUACAUCAGAGUCCATT against BTN1A1 | 0.291
16 | GAAAGACUCUUACCAUUUUTT against SSBP4 | 0.254
17 | AGGAUAUUGUGAUUCAGCATT against POLR2G | -4.19 (active)
18 | GGUUCUAGCUGUCAACAUUTT against AP1G2 | 0.0657
19 | GAGCGCCUCUAGAAUGUAATT against HMX1 | 1.3 (active)
20 | GGUGUUUGAUUGUGAGAAUTT against UBE2G1 | 0.174
21 | GGAGGGUCUUCAUCGCUGATT against POLR2C | -2.95 (active)
22 | GGACAUGAACCUUAACGAATT against DIAPH2 | -0.0149

Row | Sequence | median seed-adjusted z-score
23 | GUAACAACAAAUACUCAUATT against KCTD10 | -0.506
24 | GCCUCUAAGAGCUGAGAGATT against PRSS33 | -0.588
25 | GCCUACUGGUCAUUGAUCATT against GNMT | 0.0261
26 | CAGAUUUGGUAAAAGAGUATT against VPS26A | -1.55 (active)
27 | CAAUGUUCCUCUACCUCUATT against MAL2 | -0.604
28 | GGUUAGAAGAGGUGUCUAATT against NUMB | -0.599
29 | CGGCAACUUCAAUAACAGUTT against LPHN1 | -1.03 (active)
30 | GAAGCUUACAGAUUCGAUATT against CNTNAP2 | -0.196
31 | GGAAUGCAAUUCUCAGAGATT against LCN2 | 0.123
32 | GGAUGUUGAUGAAGGCAAATT against LDHAL6A | -0.15
33 | GAAGAAACCUUGACAAAAATT against KHDRBS3 | 0.0681
34 | CAGCUACGGAAGAACCUGATT against PHF21A | 0.179
35 | CCUUUGAGAUGGAAGCCUATT against ACY3 | 0.568
36 | CAUCUUUCCUAAAGAGUUUTT against POLR2D | -3.79 (active)
37 | CAUCCCAGAUCAAACUGUATT against TFAP2A | -0.384
38 | CUAUCCACCAUACAUUUCATT against NTM | 0
39 | CGAUCGUCUUCUGAUCAAATT against DPYSL2 | -0.569
40 | UCUGCUAUUUGGUCCUGAATT against TOMM34 | -0.503
41 | GCAGCAUGCUACAACCAAATT against RNF25 | -0.0826
42 | GCUCUUCUAGACAUCGAUATT against NUBP1 | -0.0975
43 | GAUUACCCUUAGAUCAUAUTT against NARG1 | -1.02 (active)
44 | GGUAUUACUUUGCAAUCGATT against CACNA2D1 | -0.541

Row | Sequence | median seed-adjusted z-score
45 | CCAAGAAACUAACACGCUATT against PFKFB2 | 0.311
46 | GCAGCUGUUUGGAACCAAATT against TRIM47 | 0.707
47 | GAUGGAUUCUUGUUCCGUUTT against KCTD16 | 0.00219
48 | GGCAAGAGCUUGUAUCCAATT against CCNG1 | 0.131
49 | GGCUUUGAGCAUAAGAUCATT against MAP3K10 | 0.201
50 | CGCCGACUCUAUUCAUGCATT against RAB22A | 0.321
51 | CCUUACCUGUAAACAGAGATT against ESR2 | -1.1 (active)
52 | CAACCUUAUUAUCAUUGAATT against SF3B3 | -2.53 (active)
53 | GGACUCUACUGCUAAAGUATT against TBC1D8B | -0.985
54 | GAUCUCAAAUCAGAGUUAATT against ANXA7 | 0.671
55 | CCUUCUACAGGAUCUCCAATT against ADRA1A | -1.06 (active)
56 | GGCUCUUAAUAUUCGAAUATT against GPR22 | 0.705
57 | CAUUCAAUCCGGACCAUUUTT against CYP2J2 | 0.00659
58 | GAAGAUCAUUAGAUUUCUATT against SULT1B1 | -0.115
59 | ACCCUGCUAUACUCCCUAUTT against MAPKAPK3 | -0.506
60 | CAAUAAGACUGAGUUAUUATT against ETNK1 | 0.299
61 | UGACCGAUGUCUUCCUUAUTT against RHOQ | -0.328
62 | GCAAGAUCUCUAUUGGUAUTT against ABCC4 | -1.66 (active)
63 | GGAUCUGCACAGUCUUCUATT against PSKH2 | 0.0439
64 | GCAUUGUCCGUCUUCAUCATT against GLP1R | 0
65 | GGCUCAAUAUGGAGGAUUATT against NPR3 | -0.436
66 | GGUUUGUCCCUUCGCUAUATT against LRRTM3 | -0.0808

Row | Sequence | median seed-adjusted z-score
67 | GGAUUAUUCAUUAUUACAUTT against NDUFB6 | -0.357
68 | AAGUUAGUCCUAAAGUGUATT against UCHL1 | -0.421
69 | GGCCGCUGCUUGUUUGUCATT against SLC13A3 | 0.0434
70 | AGAGCUAUGCUUUAGGUCUTT against S100A2 | -0.0951
71 | GGACCAUCCAGCUUCUGGATT against GALE | -0.153
72 | GCAAGUUGGAAGACCGGAATT against XPO5 | -0.031
73 | GGUUUGCCCUUAUCUUGUATT against RDH10 | -0.28
74 | CAUCCAUUCUACAUCCGUATT against VHL | -0.0797
75 | GGAUUAAAGUGUGAAGACUTT against PRKCD | -0.236
76 | GGUUGAAAAGGAGUGCAAATT against CACYBP | -0.33
77 | GGACCGAAGUCAAUGGUUUTT against SMC2 | -0.052
78 | GAACUUGUCUUGCGCAAAATT against ZEB1 | -0.163
79 | GAGCUGAAGUCCUUAGAUATT against EIF2B3 | -0.271
80 | CAGGAUCUGUUCAACCAAATT against VWA2 | 0.584
81 | CAUCAACGAAGGAAAUAUATT against CD27 | 0.5
82 | GGACCUUGUUAACAGUGGATT against APOBEC1 | -0.323
83 | CUACUGUGGGUGUCGCAUATT against UQCRFS1 | -1.28 (active)
84 | GCAAUUCCAUGAUAAGGAATT against MMP20 | 0.0623
85 | GCUUAUGGAUGGAGACCAATT against RNF34 | -0.0857
86 | AGGAGAUUCUGAACAGGCUTT against GPR26 | -1.33 (active)
87 | GCCCUCCUGUGCAACCAUATT against SPRR2G | 0.358
88 | GGAAAUUAGCUGCAGCUGATT against PPP1R2 | 0.208

Row | Sequence | median seed-adjusted z-score
89 | CCACCUAGCUUGUAACGAATT against EP400 | 1.83 (active)
90 | CCAACAUCGAGUCCCUCAATT against SLC29A3 | -0.0626
91 | CGUUAUUGUUAGCAACACUTT against ZNF280A | -0.207
92 | CGACAUGAUCUCCUACUCATT against ABLIM2 | -0.26
93 | ACAGAACUCGGGACCUUUUTT against H6PD | 0.069
94 | GCUCCGCAAAUGUGGUUGATT against ZNF714 | 0
95 | GGGUCAUCCGAGAAAAGAATT against ADAMTS17 | 0.257
96 | GAAACGAUGAAAUAAGAUATT against PTGS1 | 0.0458
97 | UCCCUUACAUGUCACCAAATT against ZMIZ2 | -0.27
98 | ACAUUUAGGUUGUAAACCATT against PLA2G12A | 0.139
99 | GCCGUGACCUACUUCAUCATT against SLC29A4 | 0.0192
100 | CCACACUUUUGGUCUUUAATT against PGDS | 0.02
101 | GCCCUCUGUUGGAUAUCUATT against AZIN1 | -1.14 (active)
102 | CAACUCCGUGGUUACCAAATT against PQBP1 | -1.12 (active)
103 | AGACCUUCGUGGAAAAAUATT against CDC37 | 0
104 | CAAUGAGUAUGUGACGGAATT against UNC13A | -2.1 (active)
105 | GAGCCGUACUAUGACCUGATT against SSTR2 | -0.162
106 | CAACAACCUUACACGAGUATT against LRIG2 | 0.386
107 | CCAUCGCCUUGAAGGAGAATT against RNF31 | -0.687
108 | GGACAGGAAGAUACAAGAATT against GPR113 | -0.434

Reference: PubChem BioAssay AID1347426 (Functional Genomics Laboratory (NCATS/FGL), 2020)
